# BoNT-A LC inh2 – BoNT/A light chain protease inhibitors, primary screen, biochemical, flow cytometry, MLPCN library. AID 588499, 2011. 0.17% of 360,000 active. Botulinum neurotoxin type A light chain protease (Clostridium botulinum A str. ATCC 3502). multiplex microsphere protease substrate cleavage. inhibition, % at 10 µM; note: plate controls were buffer without enzyme for full effect and enzyme alone for no effect
# BoNT F protease – BoNT/F light chain protease inhibitors, primary screen, biochemical, flow cytometry, MLPCN library; Botulinum neurotoxin type F light chain protease (Clostridium botulinum); Multiplex microsphere protease cleavage assay; AID 588497, 2011; 0.22% of 360,000 active; inhibition, % at 10 µM; in the data active = inhibition above about 35%, passing the limit was not always enough; inconclusive = no clear call, values can overlap the other calls; note: plate controls were buffer without enzyme for full effect and enzyme alone for no effect
# Anthrax LF inh2 – Bacillus anthracis LF protease inhibitors, primary screen, biochemical, multiplex microsphere, MLPCN library; 0.12% of 360,000 active; multiplex microsphere protease cleavage assay; inhibition, % at 10 µM; AID 588501, 2011; note: plate controls were buffer without enzyme for full effect and enzyme alone for no effect
# Target sequence (P15917 whole entry, looked up): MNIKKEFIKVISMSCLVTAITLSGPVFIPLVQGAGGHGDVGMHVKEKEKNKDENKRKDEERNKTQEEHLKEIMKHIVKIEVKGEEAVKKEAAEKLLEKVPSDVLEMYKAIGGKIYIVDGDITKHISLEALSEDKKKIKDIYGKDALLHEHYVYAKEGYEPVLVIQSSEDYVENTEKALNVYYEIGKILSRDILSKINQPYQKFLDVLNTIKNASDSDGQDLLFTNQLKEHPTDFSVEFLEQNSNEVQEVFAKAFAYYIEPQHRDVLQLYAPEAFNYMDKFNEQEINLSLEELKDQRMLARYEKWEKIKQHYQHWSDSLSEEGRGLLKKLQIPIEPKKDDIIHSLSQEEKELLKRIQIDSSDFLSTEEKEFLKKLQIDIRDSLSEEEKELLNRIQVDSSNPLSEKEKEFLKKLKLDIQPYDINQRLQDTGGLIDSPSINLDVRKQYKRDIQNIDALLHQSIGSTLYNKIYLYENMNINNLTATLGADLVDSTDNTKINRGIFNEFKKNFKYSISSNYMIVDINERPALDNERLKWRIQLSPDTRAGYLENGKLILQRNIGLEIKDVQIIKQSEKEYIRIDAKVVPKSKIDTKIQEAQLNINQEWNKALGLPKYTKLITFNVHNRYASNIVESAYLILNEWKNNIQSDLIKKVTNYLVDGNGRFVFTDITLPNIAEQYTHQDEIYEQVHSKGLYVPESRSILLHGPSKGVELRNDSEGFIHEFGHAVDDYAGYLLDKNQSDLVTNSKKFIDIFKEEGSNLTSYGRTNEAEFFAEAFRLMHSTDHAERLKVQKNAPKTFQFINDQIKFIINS
# SARS 3CLpro inh – SARS-CoV 3CLpro protease inhibitors, primary screen, biochemical, quenched FRET; recombinant SARS-CoV 3CLpro, quenched FRET peptide cleavage; Replicase polyprotein 1ab (Severe acute respiratory syndrome coronavirus), P0C6X7; inhibition, % at 6 µM; 0.14% of 290,000 active; in the data active = inhibition above about 12%
# Autofluor counter – counter-screen for toxin protease inhibitors: compound fluorescence | 3.1% of 360,000 active | fluorescence intensity (concentration not given with the values) | AID 624483 | compound autofluorescence counterscreen, microsphere flow cytometry; stronger effect = higher value; in the data active = fluorescence intensity above about 16000; inconclusive = no clear call, values can overlap the other calls
# Active calls of the source: *; ? = inconclusive; · = no result shown. Shown are actives, neighbours in structure and some others; about 3.5% of the full set was active somewhere. Cut-off read from the data, not from the text of the source, unless noted: active = inhibition above about 30%; inconclusive = no clear call, values can overlap the other calls; inactive = below that.
SMILES,BoNT-A LC inh2,BoNT F protease,Anthrax LF inh2,SARS 3CLpro inh,Autofluor counter
COc1ccc(CNC(=O)c2noc3c2CCCC3)cc1,-0.9,-8.4,0.0,-7.4,11801
COc1ccc(-n2c(SCC(=O)NC3CCCCC3)nc3ccsc3c2=O)cc1,?,0.4,0.2,3.2,21037*
COc1cccc(C(=O)NNC(=O)CCC(=O)O)c1,-1.3,-4.6,1.0,-0.4,3977
CCOC(=O)N1CCC(NC(=O)Cn2cc3c(n2)CCCC3)CC1,-1.7,-17.6,-2.0,6.9,6329
CC(C)CN1CCC(C(=O)NCC2CCCO2)CC1 (centres undefined),0.1,-0.9,-5.6,0.5,2859
Cc1c(C)n2c(SCC(=O)Nc3ccc4c(c3)OCCO4)nnc2[nH]c1=O,-13.6,-9.6,-3.4,·,6224
COc1cccc(C2=NO[C@@H]3C(=O)N(c4ccc5c(c4)OCCO5)C(=O)[C@H]23)c1OC,4.0,6.1,-0.4,4.6,20829*
CCOC(=O)c1c(NC(=O)CCN2C(=O)c3ccccc3C2=O)sc(C(=O)OC(C)C)c1C,?,-3.3,-4.4,-1.2,17126*
COc1ccc(NC(=O)CSc2nnc(Cc3cccs3)n2-c2ccc(C)cc2)cc1,?,0.8,-1.4,-1.9,23035*
CCn1c2c(c3cc(Br)ccc31)CCC/C2=N\O,-19.2,-23.6,-4.7,6.1,29475*
COc1cccc(CNc2ccc(Br)cn2)c1O,?,-6.2,-1.2,-0.4,24305*
Cn1c(=O)c2[nH]c(-c3cccnc3)nc2n(C)c1=O,1.0,0.3,-1.8,5.5,21912*
Cc1ccc2c(c1)NCCO2,?,-1.2,-6.0,2.8,23601*
CC(=O)Oc1ccc(C(=O)Nc2nnc(C)s2)cc1,0.3,-1.4,-3.2,1.8,5317
Cn1nnnc1SCc1ccccc1F,-0.5,-1.1,-1.1,-4.4,22071*
Cc1onc(-c2ccccc2Cl)c1C(=O)Nc1ccc(S(=O)(=O)Nc2nccs2)cc1,-0.5,-4.7,-1.8,0.9,2329
CCc1ccc(NC(=O)CCCOc2cc(=O)n(C)c3ccccc23)cc1,-0.2,-1.8,-4.1,·,3765
Cc1cccc(NC(=O)C(C)Sc2nc3ccccc3c(=O)n2CCCN2CCOCC2)c1 (centres undefined),-51.1,-62.8,-12.3,·,18006*
O=C1NC(c2ccccc2)=C(c2nc3ccccc3s2)C(c2ccc(O)cc2)N1 (centres undefined),1.7,2.0,-5.2,7.2,21586*
O=C(C1CCCN(S(=O)(=O)c2ccc(Br)cc2)C1)N1CCN(Cc2ccccc2)CC1 (centres undefined),-233.6,-391.0,-59.6,9.0,55843*
Cc1ccc(NC(=O)CC2SCCNC2=O)cc1Cl (centres undefined),?,-3.1,-4.1,3.4,23686*
CC(C)(Oc1ccc(Cl)cc1)C(=O)Nc1ccncc1,-0.1,-9.4,-2.4,1.1,3005
CCc1cc(C(=O)NC(C)C2CCCO2)cs1 (centres undefined),-3.6,-1.7,-1.3,3.7,6538
COC(=O)[C@@H](NC(=O)NC(C)CCc1ccccc1)C(C)C (some centres undefined),-0.8,1.9,0.1,-3.6,3092
Cc1noc(C)c1C(=O)Nc1cccnc1,0.2,0.8,1.6,-2.0,9434
SMILES,BoNT-A LC inh2,BoNT F protease,Anthrax LF inh2,SARS 3CLpro inh,Autofluor counter
CCOc1ccc(CNC(=O)CCC(=O)N2Cc3ccccc3Oc3ncccc32)cc1,0.9,-1.0,2.0,-3.7,4716
COC(=O)Nc1ccc(S(=O)(=O)N(C)C)cc1,-0.5,-1.9,-2.7,-0.3,20816*
CCOC(=O)c1nn(-c2ccc(Cl)cc2)c2nc(-c3ccc(C)cc3)c(C#N)c(=O)n12,0.1,2.0,3.2,-0.5,2938
COc1ccc2c(=O)c(-c3ccccc3)coc2c1,-1.1,-4.2,2.4,3.2,6027
CC(=O)C(Sc1nn(C)c(=S)s1)C(=O)Nc1ccccc1 (centres undefined),-0.4,-0.4,-3.4,-0.1,23581*
CCS(=O)(=O)n1nc(C(=O)N2CCOCC2)nc1N,-0.4,5.6,-1.4,1.1,3307
COc1cccc(CCC(=O)N(C)C2CCCN(Cc3ccccc3F)C2)c1 (centres undefined),2.8,36.0*,-11.2,-0.4,3255
CC(C)NC(=O)c1cc(-n2cnnc2)ccc1Cl,2.0,5.9,0.9,6.8,20045*
O=c1c2ccccc2cnn1-c1ccc2ccccc2c1,-8.8,-10.5,-1.8,4.8,23123*
CN(CC(=O)Nc1ccc(Cl)c(C(F)(F)F)c1)C(=O)C1CC(=O)N(c2ccc3c(c2)OCCO3)C1 (centres undefined),-0.2,2.4,-2.7,·,3422
O=C(Cc1nc2ccccc2[nH]c1=O)c1ccccc1,0.7,-2.9,-2.1,4.1,4104
Cc1ccc(-c2nn3c(C)nnc3c3ccccc23)cc1S(=O)(=O)NCCN1CCOCC1,-5.8,-5.6,-2.5,2.1,22118*
CNC(=O)c1cc(S(=O)(=O)N(C)C)ccc1Cl,0.7,0.5,-2.5,0.2,22686*
O=C(O)c1[nH]c2ccccc2c1CC(=O)N1CCN(c2ccccc2)CC1,0.2,-4.0,-2.0,4.7,2008
Cc1sc2nc(SCC(=O)c3cccs3)n(Cc3ccco3)c(=O)c2c1C,-0.2,-0.9,0.4,4.4,22489*
CCn1c(SCc2nc3ccccc3[nH]2)nnc1-c1ccccc1OC,0.4,3.7,1.8,-3.8,2344
Nc1c(C(=O)OCC2CCCO2)c2nc3ccccc3nc2n1C1CCCC1 (centres undefined),-19.5,-28.9,-0.2,-3.2,32531*
COc1ccc(-n2c(N)c(C(=O)NCc3cccnc3)sc2=S)cc1,0.1,1.7,-2.6,1.0,10986
O=C(Nc1cccc2cccnc12)c1ccc2c(c1)OCCO2,?,-3.9,-8.1,1.7,23021*
COc1cccc2c1OC[C@@H](CO)[C@H]2N(C)C(=O)Nc1ccc(Cl)cc1Cl,-6.7,-9.6,-1.0,-2.8,17819*
CCOC(=O)CC(=O)CSc1nc2ccccc2c(=O)n1-c1ccc(C(=O)NCCOC)cc1,-0.8,-1.2,-1.5,-0.1,16847*
CC#CCCCC(=O)Nc1cccc(C(=O)O)c1,5.8,7.3,-3.6,1.9,19921*
c1ccc2c(c1)nnn2-c1ncnc2sc3c(c12)CCCC3,-1.9,-3.4,-0.4,2.5,23314*
CCSc1nnc(NC(=O)c2csc3c2CCC(C)C3)s1 (centres undefined),-0.2,-1.3,-2.2,1.0,10092
CCCCNC(=O)CCn1c(=O)c2ccccc2n(Cc2ccc(Cl)cc2)c1=O,-0.3,-9.5,0.4,1.5,2760
N#Cc1ccc(Sc2ccccn2)c([N+](=O)[O-])c1,1.5,?,10.3,-1.2,4256
NC(=O)c1sc2nc(N3CCCCC3)c3c(c2c1N)CCCC3,0.1,-2.6,3.5,2.1,16416*
O=C(O)c1ccccc1C(=O)N1CCN(c2cccc(Cl)c2)CC1,-2.6,-32.4,-4.9,-1.8,3671

# Assay outcomes from PubChem.
